Reference: PubChem BioAssay AID602383 (National Center for Advancing Translational Sciences (NCATS), 2012)

These molecules were tested against Pyruvate kinase PKM (Homo sapiens) (UniProt P14618) (assay: qHTS for Activators of Human Muscle Isoform 2 Pyruvate Kinase: Muscle Isoform 1 Assay). Conditions: purified hPK-M1, ATP generation, Kinase-Glo luminescence, 1 h; series mostly up to 58.2 µM; activity change, positive = activation: at the top concentration; active means well fitted curve in the direction sought with a large enough effect; inactive means no such curve, though single readings can be large or run the other way.
Description: Human pyruvate kinase muscle isoform 1 (hPK-M1) enzyme was supplied as a highly purified (>95% pure) preparation from Harvard Medical School and assayed for its ability to generate ATP from ADP using phosphoenolpyruvate (PEP) as a substrate. ATP generation was detected in a coupled reaction by luciferase-mediated luminescence, an ATP-dependent process. Pyruvate kinase substrates, PEP and ADP, were present in the assay at Km and approximately 10-fold below Km respectively. The enzyme was assayed at an intermediate level of activity to screen for both inhibitors and activators. NIH Chemical Genomics Center [NCGC] NIH Molecular Libraries Probe Centers Network [MLPCN] MLPCN Grant: MH085679 Assay Submitter (PI): Matthew G. Vander Heiden, Harvard Medical School
Three uL of substrate mix (at r.t.) in assay buffer (50 mM Imidazole pH7.2, 50 mM KCl, 7 mM MgCl2, 0.01% Tween 20, 0.05% BSA) was dispensed into white solid bottom 1,536 well microtiter plates so that the final concentrations of substrates in the assay were 0.1 mM ADP and 0.5 mM PEP. 23 nL of compound were delivered by a pin tool and 1 uL of enzyme mix (final concentration of 1 nM) in assay buffer (4 degree Celsius) was added. Plates were incubated at room temperature for 1 hour. Two uL of detection mix (Kinase-Glo, Promega; at 4 degree Celsius protected from light) was added and luminescence read by a ViewLux (Perkin Elmer) at 1 second exposure/plate. Data were normalized to the uninhibited (row 31). Additionally, a no enzyme and 5-fold enzyme control was dispensed in row 32, split equally between the two conditions.

Chain of Pyruvate kinase PKM (Homo sapiens) (P14618 whole entry, looked up, canonical isoform): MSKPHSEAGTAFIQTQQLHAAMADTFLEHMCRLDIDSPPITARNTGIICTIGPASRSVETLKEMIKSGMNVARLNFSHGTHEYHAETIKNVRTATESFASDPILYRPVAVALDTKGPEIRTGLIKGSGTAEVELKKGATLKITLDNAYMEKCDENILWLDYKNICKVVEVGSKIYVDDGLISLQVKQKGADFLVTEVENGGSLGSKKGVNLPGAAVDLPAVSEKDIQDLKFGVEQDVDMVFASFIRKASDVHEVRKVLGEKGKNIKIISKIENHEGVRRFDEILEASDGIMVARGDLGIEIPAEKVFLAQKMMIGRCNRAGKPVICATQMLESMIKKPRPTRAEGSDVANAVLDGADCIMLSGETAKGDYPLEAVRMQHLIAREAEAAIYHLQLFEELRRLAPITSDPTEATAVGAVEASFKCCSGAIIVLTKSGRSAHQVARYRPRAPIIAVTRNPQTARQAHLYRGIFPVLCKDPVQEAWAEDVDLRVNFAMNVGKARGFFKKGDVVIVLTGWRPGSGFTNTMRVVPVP

Activity change, positive = activation, inactive:
Cc1cc2c(s1)c1cnn(Cc3cc(F)ccc3F)c(=O)c1n2C 11.1%
Cn1c2cc(S(C)=O)sc2c2cnn(Cc3cccc(N)c3)c(=O)c21 (stereo unspecified) 1.03%
Cc1cc2c(s1)c1cnn(Cc3ccc(F)cc3F)c(=O)c1n2C 7.13%
COc1cccc(Cn2ncc3c4sc(S(C)=O)cc4n(C)c3c2=O)c1 (stereo unspecified) -3.35%
Cc1cc2c(s1)c1cnn(Cc3cc(F)c(F)cc3F)c(=O)c1n2C 8.28%
Cc1cc2c(s1)c1cnn(Cc3c(Cl)ccc(C)c3F)c(=O)c1n2C 7.26%
